ANO1 activ – activators or potentiators of mouse TMEM16A chloride channel; B-score at 10 µM; HEK293 TMEM16A/YFP-H148Q/I152L, iodide quench fluorescence; hits give low values; 340,000 tested, 0.3% active; Q8BHY3;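 active means fluorescence-ratio B-score plate-corrected deviation score at least 3 library SD below zero, with starting fluorescence score within 5 deviations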;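 further: channel opened by trigger with iodide after compound preincubation; score built on the fluorescence ratio of max minus min over baseline; more negative score means more quench and so TMEM16A activation or potentiation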
TMEM16A inh – blocks the mouse calcium-activated chloride channel TMEM16A; HEK293 TMEM16A/YFP iodide influx fluorescence, ionomycin; normalized B-score (activity score, 25-100; higher = stronger inhibition) at 10 µM; 310,000 tested, 1.2% active; AID 588511;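 active means ratio plate-corrected score three or more library SD toward inhibition, starting fluorescence score within five deviations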;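 further: score derived from kinetic fluorescence span divided by baseline fluorescence per well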
KCNK3 block – human KCNK3 channel inhibition, primary screen; B-score at 10 µM; CHO-KCNK3 thallium flux, FluxOR fluorescence; hits give low values; AID 602410; O14649; 340,000 tested, 0.84% active;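 active means B-score under library mean minus 4 SD, starting fluorescence ratio at most library mean plus 5 SD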;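 further: more negative B-score means stronger inhibition of thallium flux through KCNK3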
Target sequence (O14649 whole entry, looked up): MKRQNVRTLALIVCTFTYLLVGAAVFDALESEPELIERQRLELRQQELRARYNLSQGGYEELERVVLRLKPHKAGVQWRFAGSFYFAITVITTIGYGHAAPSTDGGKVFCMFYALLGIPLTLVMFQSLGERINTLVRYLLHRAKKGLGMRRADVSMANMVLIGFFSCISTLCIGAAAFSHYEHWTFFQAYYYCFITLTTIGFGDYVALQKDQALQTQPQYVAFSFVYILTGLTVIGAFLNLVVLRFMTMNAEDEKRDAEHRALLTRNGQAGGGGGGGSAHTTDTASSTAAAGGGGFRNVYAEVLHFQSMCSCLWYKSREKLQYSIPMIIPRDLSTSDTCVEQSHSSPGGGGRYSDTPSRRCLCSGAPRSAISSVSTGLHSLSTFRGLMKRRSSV
KCNK9 inh – inhibitors of human KCNK9 two-pore domain potassium channel. 310,000 tested, 1.2% active. B-score at 10 µM. HEK293 KCNK9, FluxOR thallium flux fluorescence; hits give low values;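 active means ratio B-score over 3 SD below the library mean, with starting fluorescence within 5 SD of its mean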;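 further: negative B-score means less thallium flux so channel inhibition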
Kir21 inh – blocks the mouse Kir2.1 inward-rectifier potassium channel; P35561; HEK293-Kir2.1, FluxOR thallium flux fluorescence; hits give low values; B-score at 10 µM; 310,000 tested, 0.85% active;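 active means fluorescence ratio B-score at or below minus 3 SD of library scores, with starting-brightness B-score within 2 SD, cut at about -4.2 in these data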;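 further: channel flux triggered by added potassium and thallium sulfate stimulus; B-score of peak minus minimum fluorescence over baseline after thallium stimulus; more negative B-score means stronger Kir2.1 block with less thallium influx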
KCNK9 block conf – confirmation of human KCNK9 potassium channel inhibitors; shares compounds with KCNK9 inh; HEK293 KCNK9 cells, FluxOR thallium flux fluorescence; inhibition, % at 10 µM; 4,900 tested, 43% active;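 active means thallium signal inhibited by more than 5 SD of the compound-free buffer control wells, on both duplicate plates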;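 further: 0% = assay buffer control wells without compound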
Kir2-1 spec – selectivity of KCNK9 modulators against mouse Kir2.1. shares compounds with KCNK9 inh. inhibition, % at 10 µM. Kir2.1 cells, FluxOR thallium flux fluorescence. 4,900 tested, 4% active;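 active means thallium signal drop more than 5 SD beyond the mean of the no-compound control wells, seen in both duplicate plates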;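 further: signal is fluorescence rise after thallium addition divided by baseline fluorescence; plate controls were assay buffer only for no effect and full block by chlorpromazine control for full effect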
KCNK9 uninduced – non-induced cell nonspecific activity of KCNK9 modulators; non-induced KCNK9-HEK293, FluxOR thallium flux; 4,900 tested, 40% active; shares compounds with KCNK9 inh; inhibition, % at 10 µM;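 active means thallium signal drop beyond 5 SD of the untreated control mean, on both duplicate plates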;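 further: plate controls were buffer only IC0 wells for no effect and SID17386958 at its maximal inhibitory level for full effect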
Active calls of the source: *; i = inactive; x = not tested or not shown. A selection: hits, their analogues and other compounds. The true share with any hit is near 3.5%.

SMILES	ANO1 activ	TMEM16A inh	KCNK3 block	KCNK9 inh	Kir21 inh	KCNK9 block conf	Kir2-1 spec	KCNK9 uninduced
Clc1ccc2[nH]cc(-c3nnnn3-c3ccccc3)c2c1	i	i	i	i	1.1	x	x	x
COc1ccc(NC(=O)CSc2nnc(Cc3cccs3)n2-c2ccc(C)cc2)cc1	i	i	i	i	-1	i	i	i
COc1cccc(/C=N/Nc2nc(Nc3ccccc3)nc(-n3nc(C)cc3C)n2)c1O	i	i	i	-10*	-0.45	43%*	i	24%*
Cc1ccccc1NC(=O)c1cccc2c1C(=O)N(C1CCCCC1)C2	i	i	i	i	-1	x	x	x
Clc1ccc(NCc2ccsc2)cc1	x	i	x	i	0.04	x	x	x
O=C(Nc1ccc(NC(=O)C2CC2)nc1)c1ccncc1	i	i	i	i	1.2	x	x	x
C=C1CCN([C@@H](CC(C)C)C(=O)O)S(=O)(=O)c2ccccc21	i	i	i	i	0.02	x	x	x
Oc1ccc(Cl)cc1Nc1nc(NCC2CCCO2)c2ccccc2n1 (configuration not stated)	i	i	i	i	1.1	x	x	x
CCCCC1=CC2=CC(=O)C(C)(OC(=O)CC)C(=O)C2=CN1CCc1ccc(Br)cc1 (configuration not stated)	i	i	i	i	-0.77	x	x	x
Cn1c(=O)n(C)c2cc([N+](=O)[O-])c(N3CCN(CCO)CC3)cc21	i	i	i	i	0.26	x	x	x
CCCN(CCC)C(=O)CSc1nc2ccccc2c(=O)n1CC1COc2ccccc2O1 (configuration not stated)	i	i	i	i	-2.6	i	i	i
C=CCC(=O)N(CC)CC1CCCN(CCc2cccc(F)c2)C1 (configuration not stated)	i	i	i	-9.1*	0.16	i	i	i
O=S(=O)(Nc1c(S(=O)(=O)c2ccccc2)c2nc3ccccc3nc2n1C1CCCCC1)c1ccccc1	i	100*	i	i	-5.1*	i	i	i
CC1=NN(c2ccc(C(=O)O)cc2)C(=O)/C1=C/c1ccc(-c2ccccc2F)o1	i	100*	i	i	1.2	i	i	i
O=C(O)/C=C\C(=O)Nc1ccc(N2CCN(c3ccc(Cl)c(Cl)c3)CC2)cc1	i	i	i	i	2.1	i	i	i
Cc1ccc(OCC(=O)N/N=C\c2cn(C)c3ccccc23)c([N+](=O)[O-])c1	i	i	i	i	-0.11	x	x	x
COc1cc(C)ccc1OCc1cc(C(=O)N2CCC(c3ccc(F)cc3)C2)no1 (configuration not stated)	i	i	i	i	0.71	i	i	i
O=C(NNC(=O)c1ccccc1OCc1ccc(F)cc1)c1ccccc1O	i	i	i	i	-0.07	x	x	x
CCC(=O)N1CCN=C1SCc1cccc(F)c1	i	i	i	i	-1.3	x	x	x
CCOc1cc(CNC(C)(C)CO)cc(Br)c1OCc1ccc(Cl)cc1Cl	i	i	i	-8.7*	-9.4*	55%*	53%*	34%*
Cc1ccc(C(=O)COc2ccc3ccc(=O)oc3c2)cc1	i	i	i	i	-0.4	x	x	x
CC1(C)CC(=O)c2c(O)cc(OCc3ccc(Br)cc3)cc2O1	i	i	i	-8.4*	-2	73%*	i	42%*
COc1ccc(S(=O)(=O)Nc2ccc3c(c2)n(C)c(=O)n3C)cc1C	i	i	i	i	0.67	x	x	x
Nc1nc(-c2cc(O)ccc2[N+](=O)[O-])cc(-c2ccccc2)c1[N+](=O)[O-]	i	i	i	i	1.3	x	x	x
COc1ccc(N2CCc3c(C)nc4c(OC)cc(OC)cc4c32)c(OC)c1	i	i	i	i	-3	x	x	x
SMILES	ANO1 activ	TMEM16A inh	KCNK3 block	KCNK9 inh	Kir21 inh	KCNK9 block conf	Kir2-1 spec	KCNK9 uninduced
CCC(CC)C(=O)Oc1c(Sc2ccccc2[N+](=O)[O-])c(C)nn1C(C)(C)C	-10*	i	i	-12*	0.3	52%*	i	33%*
Cc1ccc(C(=O)N/C(=C/c2ccccc2)C(=O)NCC2CCCO2)cc1 (configuration not stated)	i	i	i	i	-0.08	x	x	x
c1ccc(C2Nc3ccccc3C3OCCCC23)cc1 (configuration not stated)	i	i	i	i	-3.7	i	i	i
COc1ccc(NC2CCCN(C(=O)CCc3ccccc3F)C2)cc1 (configuration not stated)	i	i	i	i	-1.9	i	i	i
O=C(NCC1CCCO1)c1ccc(COc2ccccc2Br)cc1 (configuration not stated)	i	i	i	i	0.02	x	x	x
CCC(C)(C)C1CCc2c(sc(NC(=O)c3ccccc3C(=O)O)c2C#N)C1 (configuration not stated)	i	i	i	i	0.38	i	i	i
CC(Oc1ccc(Cl)cc1Cl)C(=O)Nc1ccc(S(=O)(=O)Nc2cnc3ccccc3n2)cc1 (configuration not stated)	x	100*	x	i	-0.17	i	i	i
Cc1ccc(S(=O)(=O)N(C)C)cc1-n1c(SCC(=O)Nc2ccc(F)cc2)nc2ccccc2c1=O	i	i	i	-9.7*	2	50%*	i	24%*
Cn1c(CC(=O)Nc2ccccc2)c(Sc2ccccc2)c2ccccc21	i	i	i	i	0.03	i	i	i
O=c1cc(CN2CCN(Cc3ccccc3)CC2)c2cc3c(cc2o1)CCC3	i	i	i	i	-0.02	i	i	i
COc1ccc(C(=O)NCc2ccccc2CN2CCCC2)cc1S(=O)(=O)N1CCOCC1	i	x	i	x	x	x	x	x
CCN(C(=O)CSc1nc2cc(Cl)ccc2c(=O)n1Cc1ccco1)C1CCS(=O)(=O)C1 (configuration not stated)	i	i	i	-10*	-2.5	i	i	i
COc1ccc(C2=NOC(C(=O)Nc3ccc4c(c3)OCO4)C2)cc1 (configuration not stated)	i	i	i	i	-1.5	x	x	x
C=CCn1cnc2scc(-c3ccc(C)c(C)c3)c2c1=O	i	i	i	i	-1	i	i	i
COc1ccc(C(C)=O)cc1COc1ccc(Cl)cc1Cl	i	i	i	-14*	0.74	50%*	i	37%*
Cc1cc(C)c2c(CN3CCCCC3)cc(=O)oc2c1	i	i	i	i	-0.83	x	x	x

High-throughput results: PubChem, Johns Hopkins Ion Channel Center
